# Rab9 promoter act: qHTS Assay for Rab9 Promoter Activators. Huh7 Rab9 promoter-luciferase reporter, luminescence, 24 h. Potency, µM (titrated, usually from 9.22 µM), without a hit: at the highest dose activation, negative = inhibition, most hits filed as activators. 320,000 compounds, 2.8% hits. AID 485297, 2010; also: % of control where 0% means no effect; nearly all actives have a fitted effect of over 60% in size
#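 Huh7 cells stably carrying a Rab9 promoter-luciferase reporter, 1500 cells per well in OP-MEM I with 10% FBS, treated with compound 24 hours at 37C. Luciferase activity read by luminescence after 10 minutes with Amplite reagent.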
# ELG1 genotoxic: qHTS screen for small molecules that induce genotoxicity in human embryonic kidney (HEK293T) cells expressing luciferase-tagged ELG1; HEK293T ELG1-luciferase reporter, luminescence, 16 h; Potency, µM (top dose mostly 46 µM), for inactives: top-dose activity change, positive = activation, actives largely listed as activators; 330,000 compounds, 1.3% hits; AID 504466, 2011; also: % of control where 0% means no effect; nearly all actives have a fitted effect of over 60% in size
#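 Genotoxicity was scored as increased ELG1-luciferase reporter signal, measured by ONE-Glo luminescence (30 min, room temperature). Compound or vehicle exposure of the HEK293T reporter cells lasted 16 hr at 37°C.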
# SMN2 splice enh: qHTS Assay for Enhancers of SMN2 Splice Variant Expression; HEK293 SMN2-luciferase splicing reporter, luminescence, 30-36 h; 210,000 compounds, 2.8% hits; AID 1458, 2008; Potency, µM (titrated, usually from 46.1 µM), inactives show at the highest dose activity change, positive = activation, usual class: activators; also: % of control where 0% means no effect; nearly all actives have a fitted effect of over 55% in size
#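 HEK293 cells carry an SMN2 minigene-luciferase reporter in which exon 7 inclusion puts luciferase in frame. Cells were seeded at 2000 cells/well, attached for 10-12 hours, then exposed to compounds for 30-36 hours at 37C before ONE-Glo luminescence.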
# FLuc counter: qHTS profiling assay for firefly luciferase inhibitor/activator using purifed enzyme and Km concentrations of substrates (counterscreen for miR-21 project). Luciferin 4-monooxygenase (Photinus pyralis), P08659. purified FLuc, Km substrates, luminescence inhibition. Potency, µM (titrated, usually from 57.5 µM), for the others: at the highest dose activity change, negative = inhibition, hits mostly inhibitors. 360,000 compounds, 6.9% hits;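 also: plate controls were vehicle for no effect and reference inhibitor for full effect; nearly all actives have a fitted effect of over 55% in size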
# Target sequence (P08659 whole entry, looked up): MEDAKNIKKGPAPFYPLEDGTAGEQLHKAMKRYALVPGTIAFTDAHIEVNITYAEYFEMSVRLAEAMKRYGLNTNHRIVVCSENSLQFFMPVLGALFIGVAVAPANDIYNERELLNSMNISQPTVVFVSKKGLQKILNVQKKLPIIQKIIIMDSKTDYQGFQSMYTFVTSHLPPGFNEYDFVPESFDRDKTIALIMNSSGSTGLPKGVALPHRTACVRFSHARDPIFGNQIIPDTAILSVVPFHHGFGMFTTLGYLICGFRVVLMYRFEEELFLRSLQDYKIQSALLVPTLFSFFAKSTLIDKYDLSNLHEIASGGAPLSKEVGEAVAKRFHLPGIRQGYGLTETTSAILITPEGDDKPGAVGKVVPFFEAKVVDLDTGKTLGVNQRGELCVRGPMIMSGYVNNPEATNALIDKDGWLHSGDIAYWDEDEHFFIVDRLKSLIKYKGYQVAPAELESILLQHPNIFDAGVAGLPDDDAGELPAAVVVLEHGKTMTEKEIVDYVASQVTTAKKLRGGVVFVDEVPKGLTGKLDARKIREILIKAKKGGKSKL
#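 Biochemical qHTS of compounds, final roughly 60 µM downward over six points, against 10 nM purified firefly luciferase using Km concentrations of substrates (10 uM D-luciferin, 10 uM ATP) in Tris acetate pH 7.5 buffer; luminescence output.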
# NPC1 prom act: qHTS Assay for NPC1 Promoter Activators; Huh7 NPC1 promoter luciferase reporter, 24 h; Potency, µM (titrated, usually from 9.22 µM), inactives show at the top dose activation, most hits filed as activators; 320,000 compounds, 2.4% hits; also: % of control where 0% means no effect; nearly all actives have a fitted effect of over 60% in size
#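 Huh7 reporter cells (NPC1 promoter driving luciferase) are dosed with compound for 24 h at 37 °C, 5% CO2; luciferase detection reagent is then added and luminescence measured after 10 min at ambient temperature.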
# ELG1 DNA repair: qHTS screen for small molecules that inhibit ELG1-dependent DNA repair in human embryonic kidney (HEK293T) cells expressing luciferase-tagged ELG1 | HEK293T ELG1-luciferase reporter, luminescence, 16 h; DNA damage induced by 5-fluorouridine | Potency, µM (series often up to 46.1 µM), inactives show at the highest dose activity change, negative = inhibition, actives largely listed as inhibitors | 330,000 compounds, 2.3% hits | AID 504467, 2011; also: % is scaled to controls: 0 for no effect and ±100 for the full control effect; nearly all actives have a fitted effect of over 55% in size
#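 Overnight (16 hr) co-exposure of 2,000 cells/well to 5-fluorouridine and compound at 37 °C preceded detection. Luciferase was quantified via ONE-Glo luminescence; loss of signal denotes inhibition.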
# * marks the source's active call; other numbers are inactive results; ? = inconclusive; · = no result shown; [ ] = remark or other dose. Most compounds without a hit are left out; they make up all but 9.4% or so of the library. Calls follow the shape of the dose curve; as a rule, active = well fitted curve in the direction sought with a large enough effect; inconclusive = small, poorly fitted or top-dose-only effect, or another doubt; inactive = no such curve, though single readings can be large; an effect the other way counts as inactive or inconclusive. Potency is read from the fitted curve at half-maximal effect.
SMILES,Rab9 promoter act,ELG1 genotoxic,SMN2 splice enh,FLuc counter,NPC1 prom act,ELG1 DNA repair
CCOC(=O)c1c(C)[nH]c(C)c1C(=O)COC(=O)c1ccc(Cl)nc1,·,1%,·,·,·,1%
C/C(=N/NC(=O)c1ccc2c(c1)OCO2)c1cccc([N+](=O)[O-])c1,2.2µM*,8.2µM*,·,6µM*,2µM*,?
COc1cccc(-c2nc(SCC(=O)NC3CCCC3)c(-c3ccccc3)[nH]2)c1,·,·,-4%,?,·,·
CC1(C)C(=O)N(CC(=O)Nc2ccc(OC(F)(F)F)cc2)c2ccccc21,·,·,·,-3%,·,·
Cc1sc(=NC(=O)c2ccco2)n(C)c1-c1ccccc1,1.3µM*,?,2.2µM*,0.95µM*,0.89µM*,?
CSc1c(-c2ccccn2)c(N)nn1C(=O)C1CC1,0%,0%,·,19µM*,0%,1%
Cc1cc(NC(=O)c2cc(Cl)ccc2Cl)ccc1-c1cc2ccccc2oc1=O,·,·,-45%,-2%,·,·
Cc1ccc(C(=N)c2ccccc2Cc2cccc3ccccc23)c2ccccc12,·,·,-4%[9.22 µM],·,·,·
Cc1ccccc1NC(=S)N/N=C/c1ccc(O)cc1O,26%,?,·,2.4µM*,?,?
CCOc1ccc(NC(=O)CCS(=O)(=O)c2cccc3nonc23)cc1,·,·,6%,1%,·,·
Cc1ccc(NC(=O)C2CCCN(C(=O)c3ccc(Cl)cc3)C2)cc1C (configuration not stated),?,9%,-15%,27µM*,16%,2%
CCOc1ccc2[nH]c3c(N4CCN(c5ccccn5)CC4)ncnc3c2c1,0%,-27%,-39%,?,0%,16µM*
CCCc1cc(=O)oc2c(C)c3c(cc12)CN(CCc1ccc(Cl)cc1)CO3,·,·,10%,-10%,·,·
CCNC(=S)N/N=C/c1cccc(OCc2c(F)cccc2Cl)c1,-7%,-4%,-53%,17µM*,3%,?
CS(=O)(=O)N1N=C(c2ccccc2)CC1c1ccc2nccnc2c1 (configuration not stated),4%,0%,-4%,?,13%,13%
N#Cc1c(NC(=S)NC(=O)c2ccccc2)sc2c1CCCC2,?,11%,16%,?,25%,?
Cc1nc(-c2ccc(Cl)cc2)sc1CCNC(=O)C(=O)Nc1ccc2c(c1)OCO2,·,·,·,-6%,·,·
O=S(=O)(c1cccc(-c2nc3n(n2)Cc2ccccc2-3)c1)N1CCCC1,20%,0%,-4%,15µM*,9%,-38%
CCCCNc1nc(C)nc2c1nc(-c1ccccc1)n2CC(C)(C)CN(C)C,·,·,-5%,·,·,·
Cc1ccc(NC(=O)c2ccc3c(c2)C(=O)N(CC2CCCO2)C3=O)cc1C (configuration not stated),14%,2%,·,11µM*,0%,-9%
N#CCc1ccccc1[N+](=O)[O-],·,·,-4%,·,·,·
Cc1c(Cc2ccccc2)c(=O)oc2c(C)c(OCC(=O)N3CCC(C(=O)O)CC3)ccc12,5%,2%,·,17µM*,0%,-3%
COc1cccc(-n2c(=O)c3cc(OC)c(OC)cc3n(CC(=O)Nc3ccc(F)cc3)c2=O)c1,·,·,0%,-4%,·,·
Cc1cccc(NC(=S)NNC(=O)c2csc(C(C)C)c2)c1,1.8µM*,13%,11µM*,5.4µM*,2.5µM*,?
O=C(Cn1c(=O)n(-c2ccccc2)c(=O)c2ccc(C(=O)NCc3ccc4c(c3)OCO4)cc21)Nc1ccc(Br)cc1F,·,·,0%,2%,·,·
SMILES,Rab9 promoter act,ELG1 genotoxic,SMN2 splice enh,FLuc counter,NPC1 prom act,ELG1 DNA repair
COc1ccc(/C=N/Nc2cc(C)nc(N3CCOCC3)n2)cc1OC,17%,2%,·,6.7µM*,9%,3%
CCn1c(SCC(=O)N2CCOCC2)nc2sc3c(c2c1=O)CCCC3,3%,6%,·,-1%,-1%,5%
Cc1ccc(-c2cc(NC(=O)CSc3n[nH]c(N)n3)n(-c3ccccc3)n2)cc1,7%,-3%,6%,19µM*,3%,7%
Cc1ccc(-c2cc(C(=O)N3CCCc4ccccc43)no2)cc1,3.2µM*,?,?,4.3µM*,?,?
CCOC(=O)c1cc(-c2ccc(C)cc2)nn1Cc1ccccc1,·,·,?,7.6µM*,·,·
Cn1ccc(C(=O)N/N=C/c2c[nH]c3ccccc23)n1,?,?,·,15µM*,?,?
C/C(=N/OC(=O)c1ccccc1Br)c1ccc(C)cc1,17%,?,·,2.7µM*,18%,?
O=C(NNC(=O)c1cc(-c2ccncc2)nc2ccccc12)c1ccccc1F,1%,0%,·,24µM*,2%,?
CCOc1ccccc1NC(=O)Cn1ncc2c([nH]c3ccccc32)c1=O,·,·,·,0%,·,·
CCOc1ccccc1C(=O)N/N=C/c1c[nH]c2ccccc12,0%,0%,-4%,?,-9%,15%
CC(C)c1ccc(/C=C/c2ccc(=O)n(C)n2)cc1,1.8µM*,10µM*,11µM*,4.8µM*,2.2µM*,?
Cc1ccc(/C=C/C(=O)c2nc3ccccc3[nH]2)cc1,11%,1%,?,0.76µM*,0%,?
CC(=O)Nc1nnc(SCc2ccc(F)cc2)s1,28%,?,?,-3%,27%,?
CCOc1c2ccc(C(=O)NCc3ccc(C)cc3)cc2nn1CC,-5%,0%,13µM*,0%,-2%,9%
N/C(Cn1cncn1)=N\OC(=O)c1ccc(Cl)cc1,2%,4%,-2%,4%,-3%,1%
COc1cc(-c2nnc(SCC(=O)N3c4ccccc4Sc4ccccc43)o2)cc(OC)c1OC,-2%,-4%,-24%,-2%,-7%,7.3µM*
Cc1ccc(Cn2ccc(NC(=O)c3cc(-c4ccc(Cl)c(Cl)c4)on3)n2)cc1,·,·,-2%,-6%,·,·
COc1ccc(S(=O)(=O)N2Cc3ccccc3CC2C(=O)Nc2nccs2)cc1OC (configuration not stated),16%,5.8µM*,13µM*,?,12%,?
Cc1cc(=O)[nH]c(SCCOc2ccc(OC(C)C)cc2)n1,?,5.2µM*,?,15µM*,?,?
O=c1oc2ccccc2c(O)c1/C=N/c1nc(-c2ccc(O)c(O)c2)cs1,·,·,-4%[9.22 µM],·,·,·

# Source: PubChem BioAssay
